In the library only some 3.8% were active in any assay of this set; here they are far more common.
Nrf2 ARE act: activators of Nrf2 (ARE) signaling; AREc32 ARE-luciferase reporter (MCF7-derived line), luminescence, 24 h; Potency, µM (highest dose often 46.1 µM), hits mostly activators; 0.31% of 410,000 active; also: nearly all actives have a fitted effect of over 65% in size
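Luminescent ARE reporter assay in AREc32_Fluc cells: overnight plating at 37 deg C, 24 hr compound incubation, Steady-Glo added, 30 min RT before reading.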
Nrf2 block: Nrf2 pathway inhibition; 2.1% of 360,000 active; A549 ARE-Fluc reporter, luciferase luminescence, 18-24 h; Potency, µM (doses to about 46 µM), usual class: inhibitors; also: nearly all actives have a fitted effect of over 60% in size
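In this cell-based qHTS, ARE-driven firefly luciferase in A549 cells reports Nrf2 activity; the luminescent signal after BugLite lysis is the measured value, with a prior CellTiter-Fluor read for cell health.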
ELG1 DNA repair: inhibitors of ELG1-dependent DNA repair in HEK293T cells; HEK293T ELG1-luciferase reporter, luminescence, 16 h; DNA damage induced by 5-fluorouridine; Potency, µM (doses to about 46.1 µM), actives largely listed as inhibitors; 2.3% of 330,000 active; also: nearly all actives have a fitted effect of over 55% in size
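Cells (2,000 per well) received 5-fluorouridine plus test compound or DMSO and were incubated 16 hr at 37 °C, 5% CO2. Luciferase activity was read by luminescence 30 min after ONE-Glo addition; signal suppression marked inhibition of damage-induced ELG1 function.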
A549 tox: kills or reduces viability of A549 cells in Nrf2 counter-screen. AID 504648. Potency, µM (highest dose often 46 µM), actives largely listed as inhibitors. A549 ARE-Fluc cells, CellTiter-Fluor viability, 18-24 h. 0.16% of 390,000 active
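A549 ARE-Fluc cells in 5% FBS OPTI-MEM, 5000 cells/well, rested 2 h then exposed to compounds in concentration-response for 18-24 h at 37 °C. Viability by CellTiter-Fluor fluorescence (Ex 405/Em 525) after 30 min; luciferase luminescence (BugLite, 15 min, RT) read afterwards.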
IDH1 R132H inh: human IDH1 R132H inhibition | 0.093% of 390,000 active | AID 602179 | IDH1-R132H enzyme, NADPH consumption, diaphorase/resazurin fluorescence | O75874 | Potency, µM (series often up to 76.6 µM), most hits filed as inhibitors; also: nearly all actives have a fitted effect of over 65% in size
Target sequence (O75874 whole entry R132H, stated change not applied): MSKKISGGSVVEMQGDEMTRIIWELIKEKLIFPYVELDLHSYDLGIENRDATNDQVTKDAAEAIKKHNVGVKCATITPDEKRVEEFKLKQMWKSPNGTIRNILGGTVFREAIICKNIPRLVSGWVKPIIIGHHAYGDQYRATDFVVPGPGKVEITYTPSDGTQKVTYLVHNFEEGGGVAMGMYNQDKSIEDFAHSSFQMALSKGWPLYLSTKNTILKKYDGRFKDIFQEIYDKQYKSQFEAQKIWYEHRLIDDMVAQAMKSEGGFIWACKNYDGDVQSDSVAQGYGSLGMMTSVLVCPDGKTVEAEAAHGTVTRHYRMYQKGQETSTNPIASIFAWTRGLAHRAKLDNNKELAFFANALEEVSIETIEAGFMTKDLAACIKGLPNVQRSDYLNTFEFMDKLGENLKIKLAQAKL
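IDH1-R132H (0.5 ug/mL) preincubated 30 min with compound, then NADPH (0.016 mM) and alpha-KG (2 mM) added; 80 min at RT, pH 7.5. Remaining NADPH coupled via diaphorase/resazurin to fluorescence (540/590 nm); concentration-response curves normalized to no-enzyme control.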
Of the large screens only hits and unclear results are named; the others gave an inactive call. Calls follow the shape of the dose curve; as a rule, active = well fitted curve in the direction sought with a large enough effect; inconclusive = small, poorly fitted or top-dose-only effect, or another doubt; inactive = no such curve, though single readings can be large; an effect the other way counts as inactive or inconclusive.

COc1ccc(CCn2c(O)c(C=Nc3ccc(F)cc3)c(=O)[nH]c2=O)cc1OC	Nrf2 block inconclusive, ELG1 DNA repair inconclusive
COc1ccc(N2CCN(c3ncnc4c3nc3n4CCCCC3)CC2)cc1	Nrf2 block 16µM (no result: ELG1 DNA repair)
O=C(Nc1ccc2nc(SCC(=O)N3CCCc4ccccc43)sc2c1)c1cccc(F)c1	Nrf2 block inconclusive (no result: ELG1 DNA repair)
CCOc1cc2c(cc1OCC)-n1cccc1C(c1ccc(F)cc1)NC2 (stereo unspecified)	ELG1 DNA repair inconclusive
Cc1ccc(Cl)cc1N1CCN(c2ncnc3c2nc2n3CCCC2)CC1	Nrf2 block inconclusive (no result: ELG1 DNA repair)
C[C@H](CO)N1C[C@H](C)[C@@H](CN(C)Cc2ccccc2)Oc2c(NC(=O)c3ccncc3)cccc2C1=O	ELG1 DNA repair inconclusive
Cc1sc2ncnc(N3CCN(S(=O)(=O)c4ccc(Br)cc4)CC3)c2c1C	Nrf2 block 12µM (no result: ELG1 DNA repair)
COCCCNC(=O)c1c(N)n(Cc2ccco2)c2nc3ccccc3nc12	ELG1 DNA repair inconclusive
Cc1sc2c(c1C)C(c1ccc(C(C)(C)C)cc1)=NCC(=O)N2CC(=O)Nc1nccs1	Nrf2 block 12µM
O=C(Oc1ccc2ccc(OC(=O)N3CCCCCC3)cc2c1)N1CCCCCC1	Nrf2 block inconclusive, ELG1 DNA repair inconclusive
CCCCC(=O)Nc1c(C(=O)N2CCN(c3ccccc3F)CC2)oc2ccccc12	Nrf2 block inconclusive (no result: ELG1 DNA repair)
CCCNC(=O)c1c(N)n(Cc2ccco2)c2nc3ccccc3nc12	ELG1 DNA repair 23µM
Nc1c(C(=O)NCC2CCCO2)c2nc3ccccc3nc2n1Cc1ccco1 (stereo unspecified)	ELG1 DNA repair 23µM
Nc1c(C(=O)NC2CCCC2)c2nc3ccccc3nc2n1CC1CCCO1 (stereo unspecified)	Nrf2 block inconclusive, ELG1 DNA repair 15µM
C[C@H](CO)N1C[C@H](C)[C@@H](CN(C)Cc2ccc(-c3ccccc3)cc2)Oc2c(NC(=O)c3ccncc3)cccc2C1=O	Nrf2 block 21µM, ELG1 DNA repair inconclusive
O=C(O)c1sccc1Oc1ccc(F)cc1[N+](=O)[O-]	Nrf2 block 23µM
CCOc1cc2c(cc1OCC)-n1cccc1C(c1ccc(C(C)C)cc1)NC2 (stereo unspecified)	Nrf2 block 23µM, ELG1 DNA repair inconclusive, A549 tox inconclusive
CC(CNC(=O)c1ccc(CSc2nc3ccncc3n2Cc2ccc(F)cc2)cc1)c1ccccc1 (stereo unspecified)	Nrf2 block 23µM (no result: ELG1 DNA repair)
CN1CCC(N(C)c2ncnc3ccc(Br)cc23)CC1	ELG1 DNA repair inconclusive (no result: Nrf2 block)
C[C@@H]1CN([C@H](C)CO)C(=O)c2cc(NC(=O)Nc3ccc(C(F)(F)F)cc3)ccc2O[C@H]1CN(C)S(=O)(=O)c1cccs1	Nrf2 block inconclusive, ELG1 DNA repair inconclusive
COc1ccc2[nH]c3c(c2c1)CCN1C(=O)C(CC(=O)NCc2cccc(C(F)(F)F)c2)C[C@H](C(=O)N2CCCCC2)[C@@]31C (stereo partly specified)	Nrf2 block inconclusive, ELG1 DNA repair inconclusive
CC[C@@]1(C(=O)OC)N[C@H](CN(C)C(=O)Nc2ccc(OC)cc2)[C@@H]2C(=O)N(Cc3ccccc3)C(=O)[C@@H]21	ELG1 DNA repair inconclusive
CCOC(=O)C(O)(c1ccc(N(C)C(=O)COc2ccccc2)cc1)C(F)(F)F (stereo unspecified)	none (no result: ELG1 DNA repair)
Cc1cc(NC(=O)COC(=O)c2c(C)nn(Cc3ccccc3)c2C)no1	none
COc1cc2[nH]c(=O)n(Cc3ccc(C(=O)N4CCN(c5ccc(Cl)cc5)CC4)cc3)c(=O)c2cc1OC	Nrf2 block inconclusive (no result: ELG1 DNA repair)
COCCOC(=O)c1c(N)n(Cc2ccco2)c2nc3ccccc3nc12	none (no result: Nrf2 block)
O=C(c1ccccc1)c1ccc2nc(N3CCN(c4ccc(F)cc4)CC3)c3nncn3c2c1	Nrf2 block inconclusive (no result: ELG1 DNA repair)
CC(C)C[C@H]1CN([C@@H](CC(C)C)CN2CCCC2CN2C(=S)NC[C@@H]2Cc2ccc(O)cc2)C(=S)N1CC1CCCCCC1 (stereo partly specified)	Nrf2 block inconclusive (no result: ELG1 DNA repair)
COc1ccc(C(=O)NCCn2cc(SCc3ccc(C(F)(F)F)cc3)c3ccccc32)cc1OC	Nrf2 block 18µM (no result: ELG1 DNA repair)
Cc1cc(NC(=O)CCl)no1	Nrf2 ARE act inconclusive, Nrf2 block 16µM, ELG1 DNA repair inconclusive, A549 tox inconclusive
COCCCNC(=O)c1c(NC(=O)c2ccco2)n(Cc2ccccc2)c2nc3ccccc3nc12	Nrf2 ARE act 16µM
Cc1cc(C(=O)OCC(=O)NC(=O)c2cccn2C)c2ccccc2n1	ELG1 DNA repair inconclusive
COCCNC(=O)c1c(NC(=O)c2ccc(Br)o2)n(Cc2ccccc2)c2nc3ccccc3nc12	ELG1 DNA repair inconclusive
CCN(CC)C(=O)c1ccc(NC(=O)CCn2nc(-c3ccc(Cl)cc3)c3ccccc3c2=O)cc1	Nrf2 block 26µM (no result: ELG1 DNA repair)
CCn1cc(C(=O)NCCc2ccc(OC)c(OC)c2)c(=O)c2cc(S(=O)(=O)N(C)C3CCCCC3)ccc21	Nrf2 block inconclusive (no result: ELG1 DNA repair)
CN1CCN(c2ncnc3ccc(Br)cc23)CC1	Nrf2 block inconclusive, ELG1 DNA repair 9.2µM
COC(=O)C(NC(C)=O)(Nc1nc2c(C)cc(C)cc2s1)C(F)(F)F (stereo unspecified)	Nrf2 block inconclusive, ELG1 DNA repair inconclusive, A549 tox inconclusive
CC(C)CNC(=O)c1c(N)n(Cc2ccco2)c2nc3ccccc3nc12	Nrf2 block inconclusive, ELG1 DNA repair 26µM
COc1cccc(OC)c1-c1nn2c(-c3n[nH]c4c3CCC4)nnc2s1	Nrf2 block inconclusive (no result: Nrf2 ARE act, ELG1 DNA repair, IDH1 R132H inh)
c1ccc(N2CCN(c3ncnc4c3nc3n4CCCC3)CC2)cc1	Nrf2 block 23µM (no result: ELG1 DNA repair)
CCN(CC)c1ccc(N=Cc2c(O)n(CCc3ccc(OC)c(OC)c3)c(=O)[nH]c2=O)cc1	Nrf2 block inconclusive, ELG1 DNA repair 2.6µM
COc1cccc(-n2cnc3sc(-c4ccccc4)cc3c2=O)c1	Nrf2 block inconclusive (no result: ELG1 DNA repair)
O=C(Nc1ccccc1F)Oc1cccc(OC(=O)Nc2ccccc2F)c1	Nrf2 block inconclusive, ELG1 DNA repair inconclusive
CCOC(=O)c1ccccc1OC(=O)NNc1ccccc1	Nrf2 block inconclusive (no result: ELG1 DNA repair)
CCC(=Nc1ccc(OC)cc1OC)c1c(O)n(C2CCCCC2)c(=O)[nH]c1=O	Nrf2 block inconclusive, ELG1 DNA repair 18µM, A549 tox inconclusive
CN(C)C(=O)O/N=C(\N)COc1ccc(C(C)(C)C)cc1	Nrf2 block inconclusive, ELG1 DNA repair inconclusive, A549 tox 21µM
Cc1sc2c(c1C)C(c1cccs1)=NCC(=O)N2CC(=O)NCc1cccs1	none
CC1CCc2c(sc3nc(CSc4n[nH]c(N)n4)[nH]c(=O)c23)C1 (stereo unspecified)	ELG1 DNA repair inconclusive
C[C@H](CO)N1C[C@H](C)[C@@H](CN(C)C(=O)NC2CCCCC2)Oc2c(NC(=O)Nc3ccc4c(c3)OCO4)cccc2C1=O	ELG1 DNA repair 15µM

Bioassay records (PubChem)
